Test results reported in PMC4336329 (PLoS ONE, 2015).
About 14,000 (4.5%) of roughly 310,000 compounds showed an effect of 50% or more. The effect is printed as a negative number. This excerpt belongs to a sample that is enriched for strong results.

Biological target: human ether-à-go-go-related gene (hERG) potassium channel (human, UniProt Q12809)
Experiment: primary screen, population patch clamp on CHO cells stably expressing hERG; higher = less effect of the substance
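Also: peak tail current of the secondary pulse compared with the same well before compound.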

human ether-à-go-go-related gene (hERG) potassium channel, sequence (Q12809 whole entry, looked up): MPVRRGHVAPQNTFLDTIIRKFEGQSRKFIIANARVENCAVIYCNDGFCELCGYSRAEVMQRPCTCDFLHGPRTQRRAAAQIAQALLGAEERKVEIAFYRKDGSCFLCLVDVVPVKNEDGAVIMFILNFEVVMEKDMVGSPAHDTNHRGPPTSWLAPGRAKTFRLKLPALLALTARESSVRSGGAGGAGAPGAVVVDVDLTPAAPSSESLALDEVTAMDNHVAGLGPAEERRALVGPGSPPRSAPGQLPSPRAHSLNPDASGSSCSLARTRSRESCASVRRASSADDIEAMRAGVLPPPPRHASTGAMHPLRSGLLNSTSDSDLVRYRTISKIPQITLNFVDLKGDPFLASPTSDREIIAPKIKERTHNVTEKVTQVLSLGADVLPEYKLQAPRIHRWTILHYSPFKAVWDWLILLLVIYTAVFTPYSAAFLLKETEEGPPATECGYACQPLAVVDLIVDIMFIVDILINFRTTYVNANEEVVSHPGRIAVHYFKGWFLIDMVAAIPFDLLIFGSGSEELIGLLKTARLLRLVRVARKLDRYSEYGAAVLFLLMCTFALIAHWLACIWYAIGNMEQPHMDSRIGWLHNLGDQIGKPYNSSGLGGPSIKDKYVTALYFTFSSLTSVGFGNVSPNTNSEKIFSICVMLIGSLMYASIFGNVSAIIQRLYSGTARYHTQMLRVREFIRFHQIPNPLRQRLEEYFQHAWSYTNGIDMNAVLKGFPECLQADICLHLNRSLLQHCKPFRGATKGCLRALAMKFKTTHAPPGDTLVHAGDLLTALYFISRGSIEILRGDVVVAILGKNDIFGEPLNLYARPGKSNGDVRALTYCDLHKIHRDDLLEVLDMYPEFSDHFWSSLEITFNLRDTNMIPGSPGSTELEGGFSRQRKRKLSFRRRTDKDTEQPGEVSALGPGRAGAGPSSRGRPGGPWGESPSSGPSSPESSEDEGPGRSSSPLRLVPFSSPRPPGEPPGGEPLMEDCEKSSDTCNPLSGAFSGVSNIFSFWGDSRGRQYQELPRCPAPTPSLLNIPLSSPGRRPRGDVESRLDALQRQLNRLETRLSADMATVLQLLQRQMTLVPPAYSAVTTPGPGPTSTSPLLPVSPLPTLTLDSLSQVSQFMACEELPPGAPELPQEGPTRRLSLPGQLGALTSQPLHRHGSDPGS

Point of comparison: `COc1cccc(OC)c1C(=O)OCC(=O)NCC(C)C`, “hERG current change (%, negative = inhibition) at 10uM” value 24.7%. Against it:
- O=C(c1ccccn1)N(Cc1ccco1)C1(C(=O)NC2CCCCC2)CCCCC1 — lower, 10.9%
- O=C(CCC(=O)OCc1ccc(Br)cc1)Nc1ccccc1 — lower, 8.45%
- CCC1CCCCN1C(=O)Cn1c(=O)n(CCC(=O)NCc2ccco2)c(=O)c2sccc21 (stereo not shown) — lower, -6.12%
- C=CCNC(=O)c1ccccc1NC(=O)C1COc2ccccc2O1 (stereo not shown) — lower, 4.92%
- c1ccc(CCNc2ncnc3ccccc23)cc1 — lower, -43.2%
- Cc1cc(Cl)ccc1OC(C)C(=O)NN1C(=O)c2ccccc2C1=O (stereo not shown) — lower, 20.9%
- COc1cccc(NC(=O)N2CCOCC2)c1 — lower, -14.8%
- CC(C)(C)N=Cc1cc(-c2ccccc2)sc1O — lower, -17.2%
- COc1ccc(/C=C/C(=O)c2ccc(NC3=NCCCS3)cc2)cc1OC — lower, -37.7%
- Cc1nn(Cc2ccccc2)c(C)c1/C=N/NC(=O)c1ccncc1 — lower, -46.4%
- Cc1cccc(N2CCN(C(=O)c3cc(S(=O)(=O)N4CCCC4)cn3C)CC2)c1C — lower, -38%
- Cc1cc(C)cc(NC(=O)CSc2nc3ccncc3[nH]2)c1 — lower, 8.99%
- O=C(Nc1ccc(Cl)c(S(=O)(=O)N2CCOCC2)c1)c1cn2ccccc2n1 — lower, 11.9%
- O=C(Nc1cc(S(=O)(=O)N2CCOCC2)ccc1N1CCOCC1)c1cn2ccccc2n1 — lower, -52.3%
- O=C(Nc1cc(C(F)(F)F)ccc1N1CCOCC1)c1cn2ccccc2n1 — lower, -2.98%
- C=CCn1c(COc2ccccc2)nnc1SC(C)C(=O)N/N=C/c1cc(Cl)ccc1O (stereo not shown) — lower, 0.335%
- CCCN1CCN(C(=O)c2ccc3nc(CC)c(CC)nc3c2)CC1 — lower, 1.54%
- CNC(=O)COc1ccc(S(=O)(=O)Nc2ccccc2)cc1 — lower, 14.4%
- O=C(c1ccco1)N1CCCSC1=Nc1ccccc1 — lower, 12%
- Cc1ccc(S(=O)(=O)N/N=c2\oc3ccccc3cc2C(=O)Nc2cccc(C)c2)cc1 — lower, -68.1%
- COc1cccc2cc(C(=O)Nc3cc(C)cc(C)c3)/c(=N/NS(=O)(=O)c3ccccc3)oc12 — lower, 19.5%
- COc1ccc(NC(=O)c2cc3ccccc3o/c2=N\NS(=O)(=O)c2ccc(C)cc2)cc1 — lower, -13.6%
- O=C1CN(C(=O)c2cccc([N+](=O)[O-])c2)CC(=O)N1 — lower, 13.4%
- O=C1CC2(CCN(C(=O)c3cccc([N+](=O)[O-])c3)CC2)Oc2ccccc21 — lower, -75.7%
- O=C1CC2(CCN(C(=O)c3ccc([N+](=O)[O-])cc3)CC2)Oc2ccccc21 — lower, -87.9%
- O=C(c1cccc([N+](=O)[O-])c1)N1CCOCC1 — lower, 11.7%
- Cc1nn2c(C(F)(F)F)c3c(nc2c1-c1ccccc1)CCC3 — lower, 19.1%
- CC(=O)Nc1ccc(NS(=O)(=O)C(F)(F)F)cc1 — higher, 31.2%
- O=C(COc1ccc(Cl)cc1)NCC(=O)N1CCC2(CC1)NCCc1[nH]cnc12 — lower, 7.16%
- O=C(CSc1nc2c(c(=O)n1-c1ccc(F)cc1)SCC2)Nc1ccc2c(c1)OCO2 — lower, -2.35%
- COc1cccc(-c2cc(C(=O)N3CCN(Cc4ccccc4)CC3)no2)c1 — lower, -15.7%
- COc1cccc(-c2cc(C(=O)NCCc3ccccc3)no2)c1 — lower, 11.9%
- CC(C)(C)OC(=O)N1CCC(Cc2cc(-c3ccccc3)no2)(C(=O)O)CC1 — lower, 12.1%
- c1ccc(CCCN2CCOCC2)cc1 — lower, 22.1%
- COc1cccc(-c2cc(CC3(O)CCN(CCCc4ccccc4)CC3)on2)c1 — lower, -89.1%
- OC1(Cc2cc(-c3ccccc3)no2)CCN(CCCc2ccccc2)CC1 — lower, -77%
- COCCN1Cc2cccc(C(=O)Nc3ccc(S(=O)(=O)N4CCOCC4)cc3)c2C1=O — higher, 27.3%
- O=C(O)CCCN=C1NC2(CCCC2)Cc2ccccc21 — lower, -39.6%
- COc1cccc(C(=O)N(Cc2ccccc2)Cc2cc3cc4c(cc3[nH]c2=O)OCCO4)c1 — lower, -25.3%
- COc1cc(Cl)c(CN2CCC(CCC(=O)NC3CC3)CC2)cc1OC — lower, -66.2%
- COc1cc(CC(=O)OCC(=O)NC2CC2)cc(OC)c1OC — lower, 10.4%
- COc1cc(Cl)cc(CN2CCC(CCC(=O)NC3CC3)CC2)c1OC — lower, -20.8%
- COc1cc(Br)c(CC(=O)NC2CC2)cc1OC — lower, 17.8%
- COc1cc(CN2CCC(CCC(=O)NC3CC3)CC2)cc(Cl)c1OC — lower, -55.4%
- COc1ccccc1CC(=O)N1CCC(CCC(=O)NC2CC2)CC1 — lower, 13.8%
- CCOCc1cc(CN2CCC(CCC(=O)NC3CC3)CC2)ccc1OC — lower, -62.1%
- COc1ccc(OC)c(C(=O)N2CCC(CCC(=O)NC3CC3)CC2)c1 — lower, 13.1%
- COc1cc(NC(=O)C2CC2)c(OC)cc1NC(=O)CCC(=O)NC1CCN(Cc2ccccc2)CC1 — lower, 2.82%
- COc1ccc(-c2nc3ccccc3c(=O)n2CCOc2ccccc2C)cc1 — lower, 21%
- Cc1ccccc1-c1nc(CS(=O)(=O)CC(=O)NCCN2CCCC2)c(C)o1 — lower, -10.4%
- COC(=O)c1ccccc1NC(=O)CCC(=O)N1CCSc2ccccc21 — lower, -12.1%
- COc1ccc(N(CC(=O)Nc2cccc(SC)c2)S(C)(=O)=O)cc1 — lower, -12.5%
- CC(CCc1ccccc1)NC(=O)CNC(=O)c1cccs1 (stereo not shown) — lower, -5.72%
- COc1ccc(NC(=O)NNC(=O)C(C)Oc2ccc3ccccc3c2)cc1 (stereo not shown) — lower, 8.34%
- CC(C)(C)c1ccc(-c2conc2N)cc1 — lower, 5.58%
- CCOc1ccccc1C(=O)N(C)CC(=O)Nc1ccc(OC)cc1 — lower, 12%
- Cc1ccc(S(=O)(=O)NNC(=S)Nc2c(Cl)cccc2Cl)cc1 — lower, 16.8%
- Cc1cc(N2CCCc3ccccc32)n2ncnc2n1 — lower, 6.99%
- Cc1ccc(S(=O)(=O)N(C)C)cc1NC(=O)C1Cc2ccccc2CN1C(=O)c1ccco1 (stereo not shown) — lower, -9.91%
- CCOC(=O)CSc1nc(NCc2ccco2)c2ccccc2n1 — lower, -56.1%
- COc1ccc(CNc2nc(SCC(=O)NCc3ccco3)nc3ccccc23)cc1 — lower, -68.9%
- CCCCN(C)C(=O)CSc1nc(NCc2ccc(OC)cc2)c2ccccc2n1 — lower, -71%
- CCOC(=O)CSc1nc(C)c2ccccc2n1 — lower, 0.921%
- COc1ccc(-c2ccc(SCC(=O)NCc3ccco3)nn2)cc1 — lower, -8.73%
- COc1ccc(CNC(=O)c2ccccc2SCC(=O)NCc2ccco2)cc1 — lower, -31.3%
- CSc1nc(NCc2ccco2)c2ccccc2n1 — lower, 2.5%
- CCOC(=O)c1nc(NCc2cccc(OC)c2)c2ccccc2n1 — lower, -13.5%
- COc1ccc(CNc2ncnc3ccccc23)cc1 — lower, 21.7%
- CCN1CCN(Cc2ccc(NC(=O)c3cc(NC(=O)c4cc(C)on4)cc(OC)c3)cc2C(F)(F)F)CC1.O=C(O)C(F)(F)F — lower, -28.7%
- Cc1ccc2cccc(S(=O)(=O)NC3CCS(=O)(=O)C3)c2n1 (stereo not shown) — lower, -7.02%
- O=S(=O)(NCC1(N2CCOCC2)CCCCC1)c1ccc(Cl)cc1C(F)(F)F — lower, -0.581%
- Cc1cc(NC(=O)c2cc3n(n2)C(C(F)(F)F)CC(c2ccco2)N3)no1 (stereo not shown) — lower, 4.63%
- Cn1c(=O)n(-c2ccc(Cl)cc2)c(=O)c2c3c(sc21)COC(C)(C)C3 — lower, 3.68%
- O=C(N/N=C/c1cccnc1)c1ccccc1Cl — lower, 14.2%
- COc1ccc(Cc2c(O)[nH]c(=S)[nH]c2=O)cc1 — lower, 13.8%
- CN1CCN(C(=O)CN(CCc2ccccc2)S(C)(=O)=O)CC1 — lower, 11%
- CCn1ccnc1CN(C)Cc1cn(-c2cc(C)ccc2C)nc1-c1ccccc1 — lower, -51.7%
- CCn1ccnc1CN(C)Cc1cn(-c2cccc(C)c2)nc1-c1cccc(F)c1 — lower, -18.3%
- Cc1ccc(C)c(-n2cc(CNCCc3cnccn3)c(-c3ccccc3)n2)c1 — lower, -67.1%
- CCn1ccnc1CN(C)Cc1cn(-c2ccc(C)cc2)nc1-c1ccc(F)cc1 — lower, -39.9%
- CCn1ccnc1CNCc1cn(-c2cc(C)ccc2C)nc1-c1ccccc1 — lower, -69.3%
- Cc1ccc(C)c(-n2cc(CN3CCNC(=O)CC3)c(-c3ccccc3)n2)c1 — lower, -43.5%
- CCn1ccnc1CN(C)Cc1cn(-c2ccc(C)cc2)nc1-c1cccc(C)c1 — lower, -28.1%
- COCCN1CCC(CNCc2cn(-c3cc(C)ccc3C)nc2-c2ccccc2)C1 (stereo not shown) — lower, -18%
- Cc1ccc(C)c(-n2cc(CN3CCCN(C=O)CC3)c(-c3ccccc3)n2)c1 — lower, -31.9%
- CCCN1CCC(=NNC(=O)c2ccc(Br)o2)CC1 — lower, -7.22%
- COc1ccc(S(=O)(=O)N=C2C=C(C)C(=O)C(C)=C2)cc1 — lower, -8.48%
